Assay results: PubChem BioAssay (EPA / NIEHS)
“And” between values parts separate entries of the source, which are not always exact repeats. Equal entries are not always repeated. Inconclusive results are not listed. The source made the active and inactive calls. Rule for the calls, unless noted: active = hit-call score of the fitted dose curve at least 0.9, where 1 is the maximum; inactive = score below 0.9.

Legend:
[1] = read-out: Macrophage colony-stimulating factor (MCSF), CSF1 (gene 1435); experiment: BSK_LPS_MCSF: BioMAP Diversity Plus: LPS Assay for Macrophage colony-stimulating factor (MCSF) Biomarker Activity (AID 2283083); details: primary human HUVEC with PBMC; actives raise or lower the signal
Summary of the method: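 HUVEC–PBMC co-culture, M-CSF measured by ELISA 24 h after chemical dosing. Fitted in both directions relative to DMSO as negative control; overt cytotoxicity assessed by SRB total-protein staining in parallel cultures.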

[2] = read-out: Tissue Factor, F3 (gene 2152); experiment: BSK_LPS_TissueFactor: BioMAP Diversity Plus: LPS Assay for Tissue Factor Biomarker Activity (AID 2283084); details: primary human HUVEC with PBMC; actives raise or lower the signal
Summary of the method: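 Human umbilical vein endothelial cells co-cultured with PBMC were dosed with compound. Cell-surface CD142 was measured by ELISA 24 h later. Activity was fitted bidirectionally against DMSO, with SRB total-protein staining in parallel cultures for cytotoxicity.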

[3] = read-out: Tumor necrosis factor (Homo sapiens) (UniProt P01375); experiment: BSK_LPS_TNFa: BioMAP Diversity Plus: LPS Assay for Tumour Necrosis Factor alpha (TNFa) Biomarker Activity (AID 2283085); details: primary human HUVEC with PBMC; actives raise or lower the signal
Summary of the method: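 Human umbilical vein endothelial cells co-cultured with PBMC were exposed to test chemical and TNFa measured by ELISA 24 h after dosing. Bidirectional curve fitting was done relative to DMSO as negative control and baseline.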

CD38, CD38 (gene 952) = experiment: BSK_SAg_CD38: BioMAP Diversity Plus: SAg Assay for CD38 Biomarker Activity (AID 2283087); details: primary human HUVEC with PBMC; actives raise or lower the signal
Summary of the method: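 Fluorescence ELISA of cell-surface CD38 served as the read-out, with either increase or decrease fitted against DMSO controls. Cells were a human umbilical vein endothelium plus PBMC co-culture under SEB/TSST-1 stimulation, measured 24 h after dosing.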

CD40, CD40 (gene 958) = experiment: BSK_SAg_CD40: BioMAP Diversity Plus: SAg Assay for CD40 Biomarker Activity (AID 2283088); details: primary human HUVEC with PBMC; actives raise or lower the signal
Summary of the method: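 HUVEC plus PBMC co-culture, superantigen-activated, with CD40 read by ELISA 24 h after dosing. Curves fitted in both directions against DMSO. Overt cytotoxicity checked by parallel SRB total-protein staining.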

CD69, CD69 (gene 969) = experiment: BSK_SAg_CD69: BioMAP Diversity Plus: SAg Assay for CD69 Biomarker Activity (AID 2283089); details: primary human HUVEC with PBMC; actives raise or lower the signal;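 for AC50: cell surface CD69 protein quantified by ELISA with fluorescence detection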
Summary of the method: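 Primary human vascular co-culture (umbilical vein endothelium with peripheral blood mononuclear cells) exposed to test chemical for 24 h. CD69 levels quantified by fluorescence ELISA; DMSO served as negative control for bidirectional fitting.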

[4] = read-out: Monocyte Chemoattractant Protein-1 (MCP1), CCL2 (gene 6347); experiment: BSK_SAg_MCP1: BioMAP Diversity Plus: SAg Assay for Monocyte Chemoattractant Protein-1 (MCP1) Biomarker Activity (AID 2283090); details: primary human HUVEC with PBMC; actives raise or lower the signal
Summary of the method: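 MCP-1 levels in the endothelial–PBMC SAg co-culture were quantified by ELISA at 24 h post-dosing; both increases and decreases versus DMSO scored. Cytotoxicity monitored by SRB total protein in parallel cultures.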

[5] = read-out: E-selectin (Homo sapiens) (UniProt P16581); experiment: BSK_SAg_Eselectin: BioMAP Diversity Plus: SAg Assay for Eselectin Biomarker Activity (AID 2283091); details: primary human HUVEC with PBMC; actives raise or lower the signal
Summary of the method: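 Human umbilical vein endothelial cells co-cultured with peripheral blood mononuclear cells, SAg system. E-selectin is measured by ELISA 24 h after dosing and fitted bidirectionally against DMSO. Cytotoxicity is checked by SRB staining of parallel cultures.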

[6] = read-out: Monokine induced gamma interferon (MIG), CXCL9 (gene 4283); experiment: BSK_SAg_MIG: BioMAP Diversity Plus: SAg Assay for Monokine induced gamma interferon (MIG) Biomarker Activity (AID 2283092); details: primary human HUVEC with PBMC; actives raise or lower the signal
Summary of the method: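 Endothelial cells and PBMC were co-cultured, exposed to test chemicals, and sampled 24 h later. MIG was measured by ELISA, and responses were fitted in both directions relative to DMSO.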

[7] = BSK_SAg_PBMCCytotoxicity: PBMC Cytotoxicity Assessment in the BioMAP Diversity Plus: SAg Assay (AID 2283093); details: primary human HUVEC with PBMC;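 note: PBMC viability measured as Alamar Blue reduction fluorescence at 546/580 nm; fitted both ways against DMSO so a hit may be loss or gain of signal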;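 for AC50: PBMC superantigen activated with SEB plus TSST-1 one hour after compound addition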
Summary of the method: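 HUVEC/PBMC co-culture; PBMC exposed to chemical 1 h before SEB and TSST-1 activation (20 ng/mL each), incubated 90 h, then Alamar Blue 6 h, fluorescence 546/580 nm. Bidirectional fit versus DMSO baseline.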

[8] = read-out: Interleukin-8 (IL8), CXCL8 (gene 3576); experiment: BSK_SAg_IL8: BioMAP Diversity Plus: SAg Assay for Interleukin-8 (IL8) Biomarker Activity (AID 2283094); details: primary human HUVEC with PBMC; actives raise or lower the signal
Summary of the method: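 Human umbilical vein endothelial cells co-cultured with peripheral blood mononuclear cells; IL-8 measured by ELISA 24 h after chemical dosing. Bidirectional concentration-response fitting used DMSO as negative control and activity baseline.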

[9] = BSK_SAg_Proliferation: Cell Proliferation Assessment in the BioMAP Diversity Plus: SAg Assay (AID 2283095); details: primary human HUVEC with PBMC;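 note: relative cell number as total protein by SRB absorbance in sub-confluent culture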
Summary of the method: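 Human umbilical vein endothelial cells co-cultured with peripheral blood mononuclear cells; total protein measured by sulforhodamine B staining (0.1% SRB after 10% TCA fixation), absorbance at 560 nm, at 96 h. Bidirectional fit against DMSO baseline.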

[10] = BSK_SAg_SRB: Viability Assessment in the BioMAP Diversity Plus: SAg Assay (AID 2283096); details: primary human HUVEC with PBMC;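 note: cells read one day after compound addition; hits may be either gain or loss of signal compared with DMSO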
Summary of the method: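 Human umbilical vein endothelial cells co-cultured with PBMC, read 24 h after compound dosing. Total protein measured by sulforhodamine B staining (0.1% SRB after 10% TCA fixation, absorbance 560 nm); bidirectional fit versus DMSO baseline.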

[11] = molecular target: human CYP2C9, CYP2C9 (gene 1559) (UniProt P11712); experiment: NVS_ADME_hCYP2C9: NovaScreen (NVS) CYP450-related Enzyme Activity (ADME) Assay for human CYP2C9 (AID 2283108; active = hit-call score of the fitted dose curve at least 0.9, where 1 is the maximum)
Summary of the method: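 Recombinant human CYP2C9 expressed in SF9 cells, fluorogenic substrate, fluorescence read 0.75 h after dosing. Chemicals first run in duplicate at 10 uM, with actives followed in concentration series; loss of signal versus acetonitrile baseline.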

[12] = molecular target: Cytochrome P450 2C19 (Homo sapiens) (UniProt P33261); experiment: NVS_ADME_hCYP2C19: NovaScreen (NVS) CYP450-related Enzyme Activity (ADME) Assay for human CYP2C19 (AID 2283113; active = hit-call score of the fitted dose curve at least 0.9, where 1 is the maximum;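 note: potency for inhibition seen as loss of fluorescent signal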)
Summary of the method: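 Cell-free recombinant human CYP2C19 from insect cells, fluorescent substrate; activity read by fluorescence intensity 1 h after dosing. Primary screen in duplicate at 10 uM; actives retested in concentration series. Signal loss versus acetonitrile negative control.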

[13] = molecular target: human CYP2D6, CYP2D6 (gene 1565) (UniProt P10635); experiment: NVS_ADME_hCYP2D6: NovaScreen (NVS) CYP450-related Enzyme Activity (ADME) Assay for human CYP2D6 (AID 2283107; active = hit-call score of the fitted dose curve at least 0.9, where 1 is the maximum)
Summary of the method: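 Cell-free assay using recombinant human CYP2D6 expressed in insect cells, with a fluorogenic substrate read after 1 h. Primary screen in duplicate at 10 uM; actives followed up in concentration series. Loss of signal fitted relative to acetonitrile.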

[14] = molecular target: Cytochrome P450 3A4 (Homo sapiens) (UniProt P08684); experiment: NVS_ADME_hCYP3A4: NovaScreen (NVS) CYP450-related Enzyme Activity (ADME) Assay for human CYP3A4 (AID 2283110; active = hit-call score of the fitted dose curve at least 0.9, where 1 is the maximum)
Summary of the method: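 Cell-free recombinant enzyme expressed in insect cells; fluorescent substrate turnover read after 0.33 h, acetonitrile as negative control. Primary screen in duplicate at 10 uM, actives then tested in concentration series.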

[15] = molecular target: human CYP19A1, CYP19A1 (gene 1588) (UniProt P11511); experiment: NVS_ADME_hCYP19A1: NovaScreen (NVS) CYP450-related Enzyme Activity (ADME) Assay for human CYP19A1 (AID 2283098; active = hit-call score of the fitted dose curve at least 0.9, where 1 is the maximum;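 note: potency for inhibitors seen as loss of fluorescent enzyme signal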)
Summary of the method: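 Recombinant enzyme in a cell-free format, read 0.5 h after dosing by fluorescence from a fluorogenic substrate. Loss of signal was fitted against acetonitrile as baseline. Primary screen in duplicate at 10 uM, actives then tested in concentration series.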

Measured: AC50

Chain of Tumor necrosis factor (Homo sapiens) (P01375 whole entry, looked up): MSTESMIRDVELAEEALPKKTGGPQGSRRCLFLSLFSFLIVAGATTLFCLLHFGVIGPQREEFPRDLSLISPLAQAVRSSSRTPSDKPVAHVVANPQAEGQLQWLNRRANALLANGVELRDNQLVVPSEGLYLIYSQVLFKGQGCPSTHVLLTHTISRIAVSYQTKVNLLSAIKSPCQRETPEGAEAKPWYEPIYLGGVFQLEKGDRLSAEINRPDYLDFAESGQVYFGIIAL
Chain of human CYP2C9, CYP2C9 (gene 1559) (P11712 whole entry, looked up): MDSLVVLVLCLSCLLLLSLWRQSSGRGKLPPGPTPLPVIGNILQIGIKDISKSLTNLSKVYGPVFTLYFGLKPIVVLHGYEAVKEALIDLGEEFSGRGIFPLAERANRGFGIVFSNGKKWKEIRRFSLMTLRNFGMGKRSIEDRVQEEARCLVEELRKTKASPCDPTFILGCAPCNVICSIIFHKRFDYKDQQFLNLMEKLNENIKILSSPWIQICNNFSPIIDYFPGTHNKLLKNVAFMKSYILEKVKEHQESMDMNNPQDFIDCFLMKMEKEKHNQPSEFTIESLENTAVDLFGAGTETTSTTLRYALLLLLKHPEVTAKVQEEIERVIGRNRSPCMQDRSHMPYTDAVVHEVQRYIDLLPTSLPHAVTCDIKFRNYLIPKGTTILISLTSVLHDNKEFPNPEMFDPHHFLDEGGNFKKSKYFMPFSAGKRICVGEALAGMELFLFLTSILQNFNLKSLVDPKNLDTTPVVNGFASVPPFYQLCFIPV
Chain of E-selectin (Homo sapiens) (P16581 whole entry, looked up): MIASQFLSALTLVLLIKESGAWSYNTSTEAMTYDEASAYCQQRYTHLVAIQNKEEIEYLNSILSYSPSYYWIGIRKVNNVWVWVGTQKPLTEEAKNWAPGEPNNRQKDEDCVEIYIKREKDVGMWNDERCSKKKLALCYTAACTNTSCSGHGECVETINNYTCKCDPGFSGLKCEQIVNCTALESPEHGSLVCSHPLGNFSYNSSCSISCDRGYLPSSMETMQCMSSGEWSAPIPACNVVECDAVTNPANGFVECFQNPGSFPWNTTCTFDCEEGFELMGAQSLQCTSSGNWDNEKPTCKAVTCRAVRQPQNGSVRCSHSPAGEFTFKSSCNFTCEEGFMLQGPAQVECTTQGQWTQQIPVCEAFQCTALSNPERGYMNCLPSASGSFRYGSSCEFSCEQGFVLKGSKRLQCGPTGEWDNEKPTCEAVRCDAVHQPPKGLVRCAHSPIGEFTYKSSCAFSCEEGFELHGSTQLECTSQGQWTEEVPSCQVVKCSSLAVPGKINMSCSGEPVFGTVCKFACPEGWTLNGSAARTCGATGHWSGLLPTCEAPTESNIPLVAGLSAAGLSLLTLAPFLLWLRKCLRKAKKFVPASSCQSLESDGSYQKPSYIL
Chain of human CYP19A1, CYP19A1 (gene 1588) (P11511 whole entry, looked up): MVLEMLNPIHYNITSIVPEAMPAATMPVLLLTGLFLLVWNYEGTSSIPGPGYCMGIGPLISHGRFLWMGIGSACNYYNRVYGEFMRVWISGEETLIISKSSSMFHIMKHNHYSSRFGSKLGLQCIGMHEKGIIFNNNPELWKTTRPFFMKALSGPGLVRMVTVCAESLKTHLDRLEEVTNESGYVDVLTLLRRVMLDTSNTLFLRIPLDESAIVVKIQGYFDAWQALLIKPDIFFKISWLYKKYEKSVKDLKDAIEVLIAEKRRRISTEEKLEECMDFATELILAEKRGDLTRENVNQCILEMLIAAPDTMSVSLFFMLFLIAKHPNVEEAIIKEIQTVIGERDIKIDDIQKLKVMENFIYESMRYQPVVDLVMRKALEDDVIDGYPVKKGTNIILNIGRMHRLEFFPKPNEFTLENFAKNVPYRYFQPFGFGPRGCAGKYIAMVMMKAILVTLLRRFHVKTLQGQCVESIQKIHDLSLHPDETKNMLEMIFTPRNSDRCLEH
Chain of human CYP2D6, CYP2D6 (gene 1565) (P10635 whole entry, looked up): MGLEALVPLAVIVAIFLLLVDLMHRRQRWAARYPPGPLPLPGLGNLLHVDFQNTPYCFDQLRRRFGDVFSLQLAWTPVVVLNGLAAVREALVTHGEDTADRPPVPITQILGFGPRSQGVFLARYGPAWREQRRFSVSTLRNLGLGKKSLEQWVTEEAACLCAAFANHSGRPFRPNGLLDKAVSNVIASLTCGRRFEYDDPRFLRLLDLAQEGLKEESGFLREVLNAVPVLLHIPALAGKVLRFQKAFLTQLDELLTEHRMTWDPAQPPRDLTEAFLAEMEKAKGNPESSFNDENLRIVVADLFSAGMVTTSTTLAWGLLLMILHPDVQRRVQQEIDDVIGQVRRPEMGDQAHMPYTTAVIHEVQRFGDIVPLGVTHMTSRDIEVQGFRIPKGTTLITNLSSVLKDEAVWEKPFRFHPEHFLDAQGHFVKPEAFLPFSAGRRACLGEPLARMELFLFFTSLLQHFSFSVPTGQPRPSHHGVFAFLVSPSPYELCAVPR
Chain of Cytochrome P450 3A4 (Homo sapiens) (P08684 whole entry, looked up): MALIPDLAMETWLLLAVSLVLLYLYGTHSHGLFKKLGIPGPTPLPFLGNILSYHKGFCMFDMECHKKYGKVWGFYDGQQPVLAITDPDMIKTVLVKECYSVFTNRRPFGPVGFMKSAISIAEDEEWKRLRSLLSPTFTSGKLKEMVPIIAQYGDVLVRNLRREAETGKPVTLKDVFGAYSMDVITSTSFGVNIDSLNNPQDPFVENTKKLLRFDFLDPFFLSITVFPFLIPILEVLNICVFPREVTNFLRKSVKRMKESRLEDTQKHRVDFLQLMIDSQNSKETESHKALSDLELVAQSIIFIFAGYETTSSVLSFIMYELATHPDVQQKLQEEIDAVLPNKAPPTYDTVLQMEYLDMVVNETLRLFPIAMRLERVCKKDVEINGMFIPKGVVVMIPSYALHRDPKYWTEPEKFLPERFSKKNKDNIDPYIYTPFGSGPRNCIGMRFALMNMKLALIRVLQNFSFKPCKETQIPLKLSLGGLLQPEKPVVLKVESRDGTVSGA

C#C[C@]1(O)CC[C@H]2[C@@H]3CCC4=Cc5oncc5C[C@]4(C)[C@H]3CC[C@@]21C
not listed: [11] | [12] | [13] | [14] | [15]
inactive: all other assays above

CC(=O)Nc1ccccc1O
not listed: [11] | [12] | [13] | [14] | [15]
inactive: all other assays above

N#Cc1ccc(CC(=NNC(=O)Nc2ccc(OC(F)(F)F)cc2)c2cccc(C(F)(F)F)c2)cc1
not listed: [11] | [12] | [13] | [14] | [15]
inactive: all other assays above

CCCCC/C=C/C=C/C=O
active: [1] 33.2 µM | [2] 31.9 µM | [3] 30.8 µM | CD38, CD38 (gene 952) 31.7 µM | CD40, CD40 (gene 958) 20 µM | CD69, CD69 (gene 969) 30 µM | [4] 31.2 µM | [5] 28.3 µM | [6] 35.6 µM | [7] 20 µM | [8] 20 µM | [9] 14.2 µM | [10] 31.5 µM

O=P(c1ccccc1)(c1ccccc1)c1ccccc1
active: [11] 3.19 µM | [12] 0.0121 µM
not listed: [13] | [14] | [15]
inactive: all other assays above

CC(C)(COC(=O)c1ccccc1)COC(=O)c1ccccc1
active: [1] 30.9 µM | CD40, CD40 (gene 958) 32.3 µM | CD69, CD69 (gene 969) 31.7 µM | [5] 28.8 µM | [9] 20 µM
not listed: [11] | [12] | [13] | [14] | [15]
inactive: all other assays above

Nc1ccc(F)c([N+](=O)[O-])c1
inactive: [13] | [11]
active: [12] 0.0662 µM

CC(=O)/C=C/C1=C(C)CCCC1(C)C
not listed: [11] | [12] | [13] | [14] | [15]
inactive: all other assays above

O=C=NC1CCC(CC2CCC(N=C=O)CC2)CC1 (stereo not drawn)
active: [2] 3.97 µM | [3] 2.2 µM | [7] 13.3 µM | [9] 33.5 µM
not listed: [11] | [12] | [13] | [14] | [15]
inactive: all other assays above

O=C(O)c1ccc([N+](=O)[O-])cc1
not listed: [11] | [12] | [13] | [14] | [15]
inactive: all other assays above

CC(=O)O[C@]1(C(C)=O)CC[C@H]2[C@@H]3C[C@H](C)C4=CC(=O)CC[C@]4(C)[C@H]3CC[C@@]21C
active: [11] 0.119 µM | [14] 0.00997 µM | [12] 2.5 µM
not listed: [13] | [15]
inactive: all other assays above

CN(CCOc1ccc(CC2SC(=O)NC2=O)cc1)c1ccccn1 (stereo not drawn)
active: [2] 24.9 µM | CD38, CD38 (gene 952) 20 µM | CD40, CD40 (gene 958) 20 µM | CD69, CD69 (gene 969) 20 µM | [4] 20 µM | [5] 20 µM | [8] 20 µM | [9] 20 µM
inactive: [1] | [3] | [6] | [7] | [10]

CCCCCCCCCCCCCCCC(=O)OC[C@H](O)[C@H]1OC(=O)C(O)=C1O
active: [15] 2.33 µM

CC(=O)[C@H]1CC[C@H]2[C@@H]3CC=C4C[C@@H](O)CC[C@]4(C)[C@H]3CC[C@]12C
active: [2] 9.59 µM and 11.8 µM | [7] 6.25 µM and 7.57 µM
not listed: [11] | [12] | [13] | [14] | [15]
inactive: all other assays above

O=C1CCCCCCCCCCCCCCO1
active: CD69, CD69 (gene 969) 20 µM | [7] 11.7 µM | [9] 10.3 µM
not listed: [11] | [12] | [13] | [14] | [15]
inactive: all other assays above
